# In paper PMC7862700, “An all-to-all approach to the identification of sequence-specific readers for epigenetic DNA modifications on cytosine”:
# Legend:
# Assay in all cases: DAPPL (digital affinity profiling via proximity ligation, sequencing); 10 mM Tris-HCl pH 7.5, 50 mM NaCl, 1 mM DTT, 4% glycerol, room temperature, 30 min; GST-TFs on glutathione beads, 16-mer random dsDNA library, 0.1% formaldehyde crosslink after washing; high values mean tight binding
# FEV = target: T1, FEV (Homo sapiens, UniProt Q99581 1-238); details: protein: recombinant; tags: N-terminal GST; dsDNA, one strand shown
# T1 sequence: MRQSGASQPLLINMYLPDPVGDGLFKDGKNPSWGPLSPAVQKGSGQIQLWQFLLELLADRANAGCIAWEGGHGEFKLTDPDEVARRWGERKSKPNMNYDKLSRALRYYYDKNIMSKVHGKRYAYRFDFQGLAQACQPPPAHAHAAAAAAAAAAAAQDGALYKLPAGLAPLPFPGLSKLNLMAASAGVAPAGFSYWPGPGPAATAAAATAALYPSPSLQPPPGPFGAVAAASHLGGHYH
# Procedure, shortened: (§1)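 Binding signal is each hexamer's read frequency for a factor divided by its frequency in the tag-only sample. The factors were GST-fused human transcription factors from yeast, captured on glutathione beads, DNA-barcoded and pooled with that sample. Pools were incubated with 200 nmole of a random double-stranded 16-mer DNA library in Tris/NaCl/DTT/glycerol buffer at room temperature for 30 min, then washed, crosslinked with 0.1% formaldehyde, proximity-ligated with BsaI/T4 ligase (1 h, 37 °C), PCR-amplified and sequenced on an Illumina NextSeq500.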
# ETV5 = ETV5 (Homo sapiens, UniProt P41161 1-510); details: protein: recombinant; tags: N-terminal GST; dsDNA, one strand shown
# Procedure, shortened: as §1
# HSF1 = HSF1 (Homo sapiens, UniProt Q00613 1-529); details: protein: recombinant; tags: N-terminal GST; chain copies: 3; dsDNA, one strand shown
# Procedure, shortened: as §1
# SPIC = target: T2, SPIC (Homo sapiens, UniProt Q8N5J4 1-248); details: protein: recombinant; tags: N-terminal GST; dsDNA, one strand shown
# T2 sequence: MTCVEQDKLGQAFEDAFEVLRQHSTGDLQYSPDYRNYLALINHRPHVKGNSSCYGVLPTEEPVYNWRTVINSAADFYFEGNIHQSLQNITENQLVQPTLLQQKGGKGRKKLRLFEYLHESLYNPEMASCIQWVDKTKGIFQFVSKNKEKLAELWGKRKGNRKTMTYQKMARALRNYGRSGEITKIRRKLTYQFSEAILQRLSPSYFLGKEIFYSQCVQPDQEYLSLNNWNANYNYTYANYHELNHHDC
# Procedure, shortened: as §1
# ELF4 = ELF4 (Homo sapiens, UniProt Q99607 1-663); details: protein: recombinant; tags: N-terminal GST; dsDNA, one strand shown
# Procedure, shortened: as §1
# ELK4 = target: T3, ELK4 (Homo sapiens, UniProt P28324-2 1-405); details: protein: recombinant; tags: N-terminal GST; dsDNA, one strand shown
# T3 sequence: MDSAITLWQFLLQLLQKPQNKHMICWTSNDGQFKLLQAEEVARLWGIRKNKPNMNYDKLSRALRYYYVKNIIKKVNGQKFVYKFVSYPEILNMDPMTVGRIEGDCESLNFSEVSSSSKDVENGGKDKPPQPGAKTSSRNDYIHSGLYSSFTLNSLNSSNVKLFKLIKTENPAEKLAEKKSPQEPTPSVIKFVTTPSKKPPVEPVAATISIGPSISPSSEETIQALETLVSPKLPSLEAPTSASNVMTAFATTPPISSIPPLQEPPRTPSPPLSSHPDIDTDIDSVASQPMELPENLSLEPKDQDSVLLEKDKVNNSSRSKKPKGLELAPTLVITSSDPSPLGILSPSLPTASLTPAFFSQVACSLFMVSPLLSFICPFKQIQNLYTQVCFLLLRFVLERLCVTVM
# Procedure, shortened: as §1
# ETV2 = target: T4, ETV2 (Homo sapiens, UniProt O00321 1-342); details: protein: recombinant; tags: N-terminal GST; dsDNA, one strand shown
# T4 sequence: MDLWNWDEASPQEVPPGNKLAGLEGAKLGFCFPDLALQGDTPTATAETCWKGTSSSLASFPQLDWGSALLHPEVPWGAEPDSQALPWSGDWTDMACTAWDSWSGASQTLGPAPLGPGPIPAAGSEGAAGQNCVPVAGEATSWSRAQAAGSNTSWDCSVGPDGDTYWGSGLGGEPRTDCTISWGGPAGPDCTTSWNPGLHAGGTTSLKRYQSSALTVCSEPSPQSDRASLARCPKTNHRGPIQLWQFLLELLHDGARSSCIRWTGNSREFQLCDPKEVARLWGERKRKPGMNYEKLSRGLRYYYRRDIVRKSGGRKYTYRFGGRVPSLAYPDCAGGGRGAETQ
# Procedure, shortened: as §1
# ELF3 = target: T5, ELF3 (Homo sapiens, UniProt P78545 1-371); details: protein: recombinant; tags: N-terminal GST; dsDNA, one strand shown
# T5 sequence: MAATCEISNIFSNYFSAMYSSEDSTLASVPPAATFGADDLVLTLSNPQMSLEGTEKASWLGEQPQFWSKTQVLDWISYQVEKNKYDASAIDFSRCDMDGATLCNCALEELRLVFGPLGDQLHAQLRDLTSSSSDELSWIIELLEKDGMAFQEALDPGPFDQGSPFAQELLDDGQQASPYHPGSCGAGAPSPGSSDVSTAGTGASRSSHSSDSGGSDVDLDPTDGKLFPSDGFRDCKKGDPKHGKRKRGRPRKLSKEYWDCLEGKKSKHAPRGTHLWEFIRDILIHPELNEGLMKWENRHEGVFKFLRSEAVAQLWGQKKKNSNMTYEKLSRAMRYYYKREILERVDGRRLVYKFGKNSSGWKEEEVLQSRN
# Procedure, shortened: as §1
# CRX = CRX (Homo sapiens, UniProt O43186 1-299); details: protein: recombinant; tags: N-terminal GST; dsDNA, one strand shown
# Procedure, shortened: as §1
# ETV1 = ETV1 (Homo sapiens, UniProt P50549 1-477); details: protein: recombinant; tags: N-terminal GST; dsDNA, one strand shown
# Procedure, shortened: as §1
# ERF = target: T6, ERF (Homo sapiens, UniProt P50548 1-548); details: protein: recombinant; tags: N-terminal GST; dsDNA, one strand shown
# T6 sequence: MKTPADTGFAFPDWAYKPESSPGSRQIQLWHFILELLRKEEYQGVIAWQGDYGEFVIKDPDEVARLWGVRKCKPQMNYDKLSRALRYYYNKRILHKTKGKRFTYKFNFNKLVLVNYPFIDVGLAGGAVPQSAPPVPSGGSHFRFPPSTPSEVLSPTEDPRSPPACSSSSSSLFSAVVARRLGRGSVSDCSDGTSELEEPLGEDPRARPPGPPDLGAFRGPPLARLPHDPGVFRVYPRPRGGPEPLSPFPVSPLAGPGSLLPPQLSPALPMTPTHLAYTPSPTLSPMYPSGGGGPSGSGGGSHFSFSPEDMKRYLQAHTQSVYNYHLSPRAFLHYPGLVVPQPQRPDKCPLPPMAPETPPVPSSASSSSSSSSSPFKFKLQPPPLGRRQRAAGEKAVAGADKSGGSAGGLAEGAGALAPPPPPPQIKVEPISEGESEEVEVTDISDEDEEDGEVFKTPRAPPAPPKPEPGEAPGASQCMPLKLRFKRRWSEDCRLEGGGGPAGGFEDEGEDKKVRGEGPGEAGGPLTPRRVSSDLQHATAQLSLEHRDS
# Procedure, shortened: as §1
# ETV3L = target: T7, ETV3L (Homo sapiens, UniProt Q6ZN32 1-361); details: protein: recombinant; tags: N-terminal GST; dsDNA, one strand shown
# T7 sequence: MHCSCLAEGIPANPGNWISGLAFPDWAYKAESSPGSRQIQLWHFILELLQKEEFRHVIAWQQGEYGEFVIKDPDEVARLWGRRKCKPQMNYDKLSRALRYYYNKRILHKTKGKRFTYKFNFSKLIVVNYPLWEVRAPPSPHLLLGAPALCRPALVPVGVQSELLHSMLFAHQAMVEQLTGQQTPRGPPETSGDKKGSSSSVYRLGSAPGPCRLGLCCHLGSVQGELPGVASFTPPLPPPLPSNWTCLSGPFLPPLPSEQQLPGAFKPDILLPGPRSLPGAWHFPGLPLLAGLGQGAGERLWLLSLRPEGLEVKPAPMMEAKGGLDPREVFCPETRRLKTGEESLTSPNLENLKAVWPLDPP
# Procedure, shortened: as §1
# ETS2 = target: T8, ETS2 (Homo sapiens, UniProt P15036 1-469); details: protein: recombinant; tags: N-terminal GST; dsDNA, one strand shown
# T8 sequence: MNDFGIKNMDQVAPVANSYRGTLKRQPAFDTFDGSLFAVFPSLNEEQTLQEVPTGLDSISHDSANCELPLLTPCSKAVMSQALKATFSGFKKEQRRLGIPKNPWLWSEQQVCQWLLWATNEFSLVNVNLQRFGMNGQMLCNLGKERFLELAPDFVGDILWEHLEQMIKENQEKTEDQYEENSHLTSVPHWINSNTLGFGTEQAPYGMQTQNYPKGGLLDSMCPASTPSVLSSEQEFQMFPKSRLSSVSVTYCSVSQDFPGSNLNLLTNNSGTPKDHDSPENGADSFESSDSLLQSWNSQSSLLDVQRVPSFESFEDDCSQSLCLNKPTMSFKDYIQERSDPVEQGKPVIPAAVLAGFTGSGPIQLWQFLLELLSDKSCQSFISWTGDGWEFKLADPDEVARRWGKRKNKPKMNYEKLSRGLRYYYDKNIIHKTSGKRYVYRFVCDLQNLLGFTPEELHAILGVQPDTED
# Procedure, shortened: as §1
# SPDEF = target: T9, SPDEF (Homo sapiens, UniProt O95238 1-335); details: protein: recombinant; tags: N-terminal GST; dsDNA, one strand shown
# T9 sequence: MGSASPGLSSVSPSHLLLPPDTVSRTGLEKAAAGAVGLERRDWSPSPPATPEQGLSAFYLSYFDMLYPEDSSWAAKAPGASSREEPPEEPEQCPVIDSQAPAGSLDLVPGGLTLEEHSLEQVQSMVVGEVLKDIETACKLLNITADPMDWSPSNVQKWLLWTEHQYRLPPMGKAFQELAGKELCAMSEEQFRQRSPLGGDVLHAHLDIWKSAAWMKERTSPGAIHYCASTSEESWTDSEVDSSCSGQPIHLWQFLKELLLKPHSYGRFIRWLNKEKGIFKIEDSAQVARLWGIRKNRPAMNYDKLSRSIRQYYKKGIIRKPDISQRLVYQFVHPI
# Procedure, shortened: as §1
# ETV7 = target: T10, ETV7 (Homo sapiens, UniProt Q9Y603 1-341); details: protein: recombinant; tags: N-terminal GST; dsDNA, one strand shown
# T10 sequence: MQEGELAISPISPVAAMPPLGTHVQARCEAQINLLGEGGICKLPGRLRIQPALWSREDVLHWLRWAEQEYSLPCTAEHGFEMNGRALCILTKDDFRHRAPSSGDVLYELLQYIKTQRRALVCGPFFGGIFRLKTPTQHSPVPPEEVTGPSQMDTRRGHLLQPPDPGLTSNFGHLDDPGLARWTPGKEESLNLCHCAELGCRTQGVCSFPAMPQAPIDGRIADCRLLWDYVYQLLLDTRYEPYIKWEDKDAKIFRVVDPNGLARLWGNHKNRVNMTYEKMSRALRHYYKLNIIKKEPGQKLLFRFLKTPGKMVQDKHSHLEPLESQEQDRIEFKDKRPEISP
# Procedure, shortened: as §1
# ELF5 = target: T11, ELF5 (Homo sapiens, UniProt Q9UKW6-2 1-255); details: protein: recombinant; tags: N-terminal GST; dsDNA, one strand shown
# T11 sequence: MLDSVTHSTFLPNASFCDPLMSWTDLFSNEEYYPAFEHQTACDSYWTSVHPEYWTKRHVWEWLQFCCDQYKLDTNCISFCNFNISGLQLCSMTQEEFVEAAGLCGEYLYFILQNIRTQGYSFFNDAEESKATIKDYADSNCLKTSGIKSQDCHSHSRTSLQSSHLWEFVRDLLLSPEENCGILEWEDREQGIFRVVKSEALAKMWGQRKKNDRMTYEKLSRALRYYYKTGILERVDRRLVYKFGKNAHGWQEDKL
# Procedure, shortened: as §1
# ETV3 = target: T12, ETV3 (Homo sapiens, UniProt P41162-2 1-143); details: protein: recombinant; tags: N-terminal GST; dsDNA, one strand shown
# T12 sequence: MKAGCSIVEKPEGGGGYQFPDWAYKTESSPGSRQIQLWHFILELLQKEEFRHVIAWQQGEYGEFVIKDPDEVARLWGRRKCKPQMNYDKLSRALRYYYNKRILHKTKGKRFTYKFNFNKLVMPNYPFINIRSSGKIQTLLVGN
# Procedure, shortened: as §1
# ETV6 = ETV6 (Homo sapiens, UniProt P41212 1-452); details: protein: recombinant; tags: N-terminal GST; dsDNA, one strand shown
# Procedure, shortened: as §1
# Chain of ELF4 (Q99607 whole entry): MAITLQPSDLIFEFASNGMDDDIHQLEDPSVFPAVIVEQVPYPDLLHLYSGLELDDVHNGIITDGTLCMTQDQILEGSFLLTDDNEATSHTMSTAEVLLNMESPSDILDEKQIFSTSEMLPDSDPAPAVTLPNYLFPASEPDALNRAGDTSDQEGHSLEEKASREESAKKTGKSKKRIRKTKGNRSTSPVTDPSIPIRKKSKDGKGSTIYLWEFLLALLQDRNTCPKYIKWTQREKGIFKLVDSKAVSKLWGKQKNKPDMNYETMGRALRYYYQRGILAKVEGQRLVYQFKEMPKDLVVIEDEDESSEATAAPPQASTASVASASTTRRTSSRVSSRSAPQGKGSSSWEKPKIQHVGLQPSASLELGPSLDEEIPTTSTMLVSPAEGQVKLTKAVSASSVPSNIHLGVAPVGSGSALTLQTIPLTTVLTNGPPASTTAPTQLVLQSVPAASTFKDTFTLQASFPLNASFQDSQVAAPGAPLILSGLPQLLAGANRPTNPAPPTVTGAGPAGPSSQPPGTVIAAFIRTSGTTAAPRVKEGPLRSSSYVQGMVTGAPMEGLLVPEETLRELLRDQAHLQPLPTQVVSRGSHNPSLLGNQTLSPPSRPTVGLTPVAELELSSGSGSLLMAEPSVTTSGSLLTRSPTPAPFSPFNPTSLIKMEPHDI
# Chain of ETV5 (P41161 whole entry): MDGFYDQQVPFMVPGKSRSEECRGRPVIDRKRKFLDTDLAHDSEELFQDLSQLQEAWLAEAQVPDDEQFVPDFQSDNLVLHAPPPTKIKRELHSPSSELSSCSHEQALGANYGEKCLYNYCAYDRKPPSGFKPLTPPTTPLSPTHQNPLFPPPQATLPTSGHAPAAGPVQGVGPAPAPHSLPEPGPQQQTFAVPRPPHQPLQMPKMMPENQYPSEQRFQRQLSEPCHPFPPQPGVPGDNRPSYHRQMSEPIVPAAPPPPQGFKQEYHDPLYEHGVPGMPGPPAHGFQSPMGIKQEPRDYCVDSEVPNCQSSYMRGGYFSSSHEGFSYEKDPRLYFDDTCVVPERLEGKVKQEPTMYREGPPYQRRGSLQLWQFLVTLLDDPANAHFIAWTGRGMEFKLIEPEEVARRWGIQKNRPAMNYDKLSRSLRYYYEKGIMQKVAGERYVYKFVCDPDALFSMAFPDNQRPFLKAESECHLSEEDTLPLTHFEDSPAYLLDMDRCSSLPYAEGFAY
# Chain of ETV1 (P50549 whole entry): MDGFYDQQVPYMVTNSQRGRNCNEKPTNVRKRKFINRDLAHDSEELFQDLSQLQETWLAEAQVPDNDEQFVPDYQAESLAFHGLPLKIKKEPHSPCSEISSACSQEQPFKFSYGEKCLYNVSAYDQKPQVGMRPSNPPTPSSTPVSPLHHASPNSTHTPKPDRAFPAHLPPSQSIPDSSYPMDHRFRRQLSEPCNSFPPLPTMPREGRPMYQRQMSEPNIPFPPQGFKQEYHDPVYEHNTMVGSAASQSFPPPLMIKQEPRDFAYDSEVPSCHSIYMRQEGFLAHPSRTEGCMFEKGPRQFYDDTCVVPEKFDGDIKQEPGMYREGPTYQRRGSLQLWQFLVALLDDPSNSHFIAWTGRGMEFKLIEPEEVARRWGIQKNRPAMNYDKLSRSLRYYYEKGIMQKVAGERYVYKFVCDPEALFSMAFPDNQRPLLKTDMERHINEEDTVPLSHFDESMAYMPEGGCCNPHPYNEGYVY
# Chain of HSF1 (Q00613 whole entry): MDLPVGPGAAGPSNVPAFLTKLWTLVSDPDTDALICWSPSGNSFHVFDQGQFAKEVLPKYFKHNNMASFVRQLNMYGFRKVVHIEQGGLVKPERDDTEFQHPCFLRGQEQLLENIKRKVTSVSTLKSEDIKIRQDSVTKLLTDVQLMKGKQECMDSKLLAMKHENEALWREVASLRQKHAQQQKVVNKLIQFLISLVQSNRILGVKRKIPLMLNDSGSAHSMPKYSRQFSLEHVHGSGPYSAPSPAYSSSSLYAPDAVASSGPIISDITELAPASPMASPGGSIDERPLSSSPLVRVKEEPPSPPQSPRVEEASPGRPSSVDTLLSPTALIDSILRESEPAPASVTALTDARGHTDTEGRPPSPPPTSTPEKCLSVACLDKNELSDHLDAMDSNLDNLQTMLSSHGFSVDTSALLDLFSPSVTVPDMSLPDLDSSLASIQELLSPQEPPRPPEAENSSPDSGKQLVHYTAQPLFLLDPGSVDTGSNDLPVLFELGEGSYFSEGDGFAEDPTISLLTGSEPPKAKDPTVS
# Chain of CRX (O43186 whole entry): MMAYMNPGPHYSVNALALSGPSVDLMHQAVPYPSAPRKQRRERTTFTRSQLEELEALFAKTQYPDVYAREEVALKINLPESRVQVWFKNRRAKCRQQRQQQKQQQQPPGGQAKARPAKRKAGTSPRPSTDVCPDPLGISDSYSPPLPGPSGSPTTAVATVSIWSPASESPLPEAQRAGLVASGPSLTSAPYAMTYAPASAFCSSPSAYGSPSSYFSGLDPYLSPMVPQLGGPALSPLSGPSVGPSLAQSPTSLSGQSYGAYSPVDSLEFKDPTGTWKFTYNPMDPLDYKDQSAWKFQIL
# Chain of ETV6 (P41212 whole entry): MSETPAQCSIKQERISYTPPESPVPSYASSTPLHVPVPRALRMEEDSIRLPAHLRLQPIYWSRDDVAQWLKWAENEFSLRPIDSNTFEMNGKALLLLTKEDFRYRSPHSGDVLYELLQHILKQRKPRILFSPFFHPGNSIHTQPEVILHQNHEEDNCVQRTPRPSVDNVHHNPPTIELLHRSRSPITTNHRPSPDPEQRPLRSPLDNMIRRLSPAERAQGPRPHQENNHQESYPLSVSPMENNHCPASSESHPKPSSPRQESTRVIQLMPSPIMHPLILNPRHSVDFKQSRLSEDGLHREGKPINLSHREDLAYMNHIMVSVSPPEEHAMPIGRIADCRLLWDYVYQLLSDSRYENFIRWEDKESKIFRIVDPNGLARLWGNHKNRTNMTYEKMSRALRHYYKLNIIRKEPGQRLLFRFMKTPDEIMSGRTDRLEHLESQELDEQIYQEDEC
sequence,measurement,setting,value
CTTGCA,binding signal,FEV,"1.3 fold enrichment (6-mer frequency, TF over GST control)"
same,binding signal,ETV5,"1.31 fold enrichment (6-mer frequency, TF over GST control)"
same,binding signal,HSF1,"1.12 fold enrichment (6-mer frequency, TF over GST control)"
same,binding signal,SPIC,"1.28 fold enrichment (6-mer frequency, TF over GST control)"
same,binding signal,ELF4,"1.41 fold enrichment (6-mer frequency, TF over GST control)"
same,binding signal,ELK4,"1.4 fold enrichment (6-mer frequency, TF over GST control)"
same,binding signal,ETV2,"1.45 fold enrichment (6-mer frequency, TF over GST control)"
same,binding signal,ELF3,"1.3 fold enrichment (6-mer frequency, TF over GST control)"
same,binding signal,CRX,"1.15 fold enrichment (6-mer frequency, TF over GST control)"
same,binding signal,ETV1,"1.41 fold enrichment (6-mer frequency, TF over GST control)"
same,binding signal,ERF,"1.39 fold enrichment (6-mer frequency, TF over GST control)"
same,binding signal,ETV3L,"1.53 fold enrichment (6-mer frequency, TF over GST control)"
same,binding signal,ETS2,"1.33 fold enrichment (6-mer frequency, TF over GST control)"
same,binding signal,SPDEF,"1.49 fold enrichment (6-mer frequency, TF over GST control)"
same,binding signal,ETV7,"1.28 fold enrichment (6-mer frequency, TF over GST control)"
same,binding signal,ELF5,"1.36 fold enrichment (6-mer frequency, TF over GST control)"
same,binding signal,ETV3,"1.45 fold enrichment (6-mer frequency, TF over GST control)"
same,binding signal,ETV6,"1.3 fold enrichment (6-mer frequency, TF over GST control)"
